SMILES strings stand for the structures. Calls of active or inactive are those of the source.

The values below come from PubChem BioAssay.

Assay [1] relates to PRMT1 (protein arginine N-methyltransferase 1). The assay can be described thus: PRMT1 binders on small-molecule microarrays, primary screen, biochemical, small-molecule microarray, 635 nm fluorescence (AID 1088).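 Note: binding of Prmt1 protein to compounds spotted on small-molecule microarray slides.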 The settings on record: small-molecule microarray binding, higher = more signal.
A short description of assay [2]: yeast growth modulation, basal conditions, primary screen, YJM789 clinical isolate, OD600, 24 h (AID 1089).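 Note: growth of clinical yeast isolate S. cerevisiae YJM 789 seeded 1000 cells per well; test concentration not given here.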 As to conditions: S. cerevisiae YJM789 growth, higher = more signal, called active from +8 up or from −8 down.
The nature of assay [3]: fission yeast growth modulation, primary screen, strain 972, OD600, 24 h, no modulator (AID 1090).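 Note: basal condition with compound alone and no growth modifier present; test concentration not given here.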 The settings on record: S. pombe 972 growth, higher = more signal, called active from +8 up or from −8 down.
Assay [4] is described as follows: S. cerevisiae growth modulation with rapamycin, primary screen, strain BY4716, OD600, 96 h (AID 1091). Note: test concentration not given here. The settings on record: higher = more signal, called active from +8 up or from −8 down.
The target in assay [5] is Torsin-1A-interacting protein 2 (Homo sapiens) (UniProt Q8NFQ8). As to the kind of experiment: LULL1 binders on small-molecule microarray, primary screen, cell lysate, human LULL1 lysate, 635/667 nm fluorescence (AID 1092).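 Note: probe is lysate of COS7 cells overexpressing human LULL1; score merges per-feature 667 nm fluorescence with signal-to-noise.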 As to conditions: hLULL1 lysate binding, 635 nm fluorescence, higher = more signal.
Assay [6] in a line: E. coli growth modulation, two-sided OD650, primary screen, E. coli filamentation project, strain DRC41, 24 h (AID 1093).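 Note: MC1000 strain lacking acrAB efflux and sulA so SOS filamentation is blocked; test concentration not given here.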 The settings on record: OD650, 24 h, higher = more signal, called active from +8 up or from −8 down.
Assay [7] can be described thus: small-molecule microarray binders of probe aLefty2, primary screen, biochemical, biotinylated probe, 635/667 nm fluorescence (AID 1094).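 Note: score merges spot fluorescence near 667 nm with spot signal-to-noise ratio.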 The settings on record: higher = more signal.
Assay [8] relates to Noggin (protein binding on small-molecule microarray). As to the kind of experiment: Noggin binders on small-molecule microarray, primary screen, biochemical, 635/667 nm fluorescence (AID 1095).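 Note: score merges 667 nm feature fluorescence with signal to noise over triplicate slides.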 As to conditions: 635 nm fluorescence, higher = more signal.
Assay [9] has as its target Neurogenic locus notch homolog protein 3 (Homo sapiens) (UniProt Q9UM47). As to the kind of experiment: NOTCH3 binders on small-molecule microarray, primary screen, biochemical, 635/667 nm fluorescence (AID 1096). As to conditions: NOTCH3 binding, 635 nm fluorescence, higher = more signal.
Assay [10] is described as follows: small-molecule microarray binders of probe aEGFR, primary screen, biochemical, biotinylated probe, 635/667 nm fluorescence (AID 1097).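 Note: probe is a biotinylated anti-EGFR antibody binding compounds printed on slides; score combines fluorescence near 667 nm and signal to noise of each spot.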 As to conditions: higher = more signal.
Assay [11] has as its system Plasmodium falciparum Sir2 (PF13_0152, Sir2A). The assay can be described thus: pfSir2 binders on small-molecule microarrays, primary screen, biochemical, small-molecule microarray, 635 nm fluorescence (AID 1098).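 Note: score merges spot fluorescence intensity with its signal-to-noise ratio.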 The settings on record: small-molecule microarray binding, fluorescence 635 nm; higher = more signal.
Assay [12] in a line: small-molecule microarray binders of probe aDKK1, primary screen, biochemical, biotinylated probe, 635/667 nm fluorescence (AID 1099).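 Note: score merges 667nm spot fluorescence with signal to noise across triplicate slides; reference of the scale not given here.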 The settings on record: higher = more signal.
The nature of assay [13]: small-molecule microarray binders of probe aCHRDL2, primary screen, biochemical, biotinylated probe, 635/667 nm fluorescence (AID 1100). As to conditions: higher = more signal.
Assay [14] can be described thus: splicing luciferase reporter signal modulators, primary screen, spliceosome inhibition project, cell-based, HEK293, splice +/- reporter (AID 1101).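 Note: HEK293 cells carrying a splicing-competent luciferase reporter gene; test concentration not given here.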 The settings on record: luminescence, 24 h, higher = more signal, called active from +8 up or from −8 down. A general note: A reporter such as luciferase makes a cellular process visible.
In assay [15] the target is Fibroblast growth factor 10 (Homo sapiens) (UniProt O15520). As to the kind of experiment: FGF10 binders on small-molecule microarrays, primary screen, biochemical, small-molecule microarray, 635 nm fluorescence (AID 1102). As to conditions: FGF10 binding, fluorescence 635 nm, higher = more signal.
Assay [16] relates to glycogen synthase kinase-3 (GSK3A per assay name; protocol says GSK3B). The assay can be described thus: GSK3 binders on small-molecule microarrays, primary screen, biochemical, small-molecule microarray, 635 nm fluorescence, GSK3A (AID 1103). Note: the record names both GSK3A and GSK3B. As to conditions: small-molecule microarray binding, fluorescence 635 nm; higher = more signal.
The target of assay [17] is Epidermal growth factor receptor (Homo sapiens) (UniProt P00533). The assay can be described thus: EGFR binders on small-molecule microarrays, primary screen, biochemical, small-molecule microarray, 635 nm fluorescence (AID 1104).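 Note: score merges 667 nm emission intensity with spot signal to noise over triplicate slides.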 As to conditions: EGFR binding, higher = more signal.
In assay [18] the target is Follistatin-related protein 3 (Homo sapiens) (UniProt O95633). The assay can be described thus: FSTL3 binders on small-molecule microarrays, primary screen, biochemical, small-molecule microarray, 635 nm fluorescence (AID 1105).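 Note: score merges emission near 667 nm and signal to noise per printed spot across three slides.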 The settings on record: FSTL3 binding, higher = more signal.
The target of assay [19] is Dickkopf-related protein 1 (Homo sapiens) (UniProt O94907). The assay can be described thus: DKK1 binders on small-molecule microarrays, primary screen, biochemical, small-molecule microarray, 635 nm fluorescence scan (AID 1106).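 Note: score merges emission near 667 nm with signal to noise over three replicate slides.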 As to conditions: DKK1 binding, higher = more signal.
Assay [20] has as its system Inhibin beta A chain (activin A). The assay can be described thus: INHBA (activin A) binders on microarrays, primary screen, biochemical, small-molecule microarray, 635 nm fluorescence scan (AID 1107).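 Note: mouse activin A protein probed at 4.33 µg/mL on printed slides; score merges bound-protein fluorescence near 667 nm with spot signal-to-noise.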 The settings on record: small-molecule microarray binding, higher = more signal.

Sequence of Epidermal growth factor receptor (Homo sapiens) (P00533 whole entry, looked up): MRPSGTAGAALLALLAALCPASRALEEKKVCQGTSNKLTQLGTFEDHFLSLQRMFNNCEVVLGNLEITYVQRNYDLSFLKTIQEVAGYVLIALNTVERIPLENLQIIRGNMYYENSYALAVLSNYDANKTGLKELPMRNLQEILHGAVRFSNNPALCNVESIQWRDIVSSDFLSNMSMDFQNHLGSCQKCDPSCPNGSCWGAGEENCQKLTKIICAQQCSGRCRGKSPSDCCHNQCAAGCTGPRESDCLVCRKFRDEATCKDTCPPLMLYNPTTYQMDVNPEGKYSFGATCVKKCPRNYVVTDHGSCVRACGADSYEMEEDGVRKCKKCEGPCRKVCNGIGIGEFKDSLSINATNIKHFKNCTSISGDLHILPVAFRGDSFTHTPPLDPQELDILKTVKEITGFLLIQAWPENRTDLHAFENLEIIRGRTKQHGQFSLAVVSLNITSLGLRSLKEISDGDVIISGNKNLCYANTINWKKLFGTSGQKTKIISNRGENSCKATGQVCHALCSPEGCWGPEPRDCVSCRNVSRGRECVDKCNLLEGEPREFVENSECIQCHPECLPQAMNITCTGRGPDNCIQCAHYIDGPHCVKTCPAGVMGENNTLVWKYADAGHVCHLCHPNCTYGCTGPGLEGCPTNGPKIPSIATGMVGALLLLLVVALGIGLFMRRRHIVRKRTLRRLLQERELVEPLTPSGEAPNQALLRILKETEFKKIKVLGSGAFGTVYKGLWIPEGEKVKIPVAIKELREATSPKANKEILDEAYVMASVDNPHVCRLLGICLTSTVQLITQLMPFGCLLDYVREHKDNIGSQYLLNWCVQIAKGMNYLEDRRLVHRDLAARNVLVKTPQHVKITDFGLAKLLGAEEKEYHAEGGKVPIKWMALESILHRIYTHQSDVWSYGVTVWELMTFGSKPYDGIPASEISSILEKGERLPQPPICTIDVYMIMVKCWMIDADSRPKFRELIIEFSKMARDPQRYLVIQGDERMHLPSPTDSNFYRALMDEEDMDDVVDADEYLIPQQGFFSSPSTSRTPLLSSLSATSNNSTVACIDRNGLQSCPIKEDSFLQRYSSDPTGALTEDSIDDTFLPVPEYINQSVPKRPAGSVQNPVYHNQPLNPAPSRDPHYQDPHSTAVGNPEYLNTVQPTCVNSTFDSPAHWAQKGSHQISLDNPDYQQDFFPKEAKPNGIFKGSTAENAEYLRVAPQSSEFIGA
Sequence of Fibroblast growth factor 10 (Homo sapiens) (O15520 whole entry, looked up): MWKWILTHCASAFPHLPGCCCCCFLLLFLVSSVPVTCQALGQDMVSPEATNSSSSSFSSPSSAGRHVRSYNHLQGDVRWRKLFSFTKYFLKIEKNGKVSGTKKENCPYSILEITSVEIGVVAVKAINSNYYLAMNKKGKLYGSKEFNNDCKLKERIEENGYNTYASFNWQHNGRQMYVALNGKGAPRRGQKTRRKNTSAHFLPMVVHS
Sequence of Dickkopf-related protein 1 (Homo sapiens) (O94907 whole entry, looked up): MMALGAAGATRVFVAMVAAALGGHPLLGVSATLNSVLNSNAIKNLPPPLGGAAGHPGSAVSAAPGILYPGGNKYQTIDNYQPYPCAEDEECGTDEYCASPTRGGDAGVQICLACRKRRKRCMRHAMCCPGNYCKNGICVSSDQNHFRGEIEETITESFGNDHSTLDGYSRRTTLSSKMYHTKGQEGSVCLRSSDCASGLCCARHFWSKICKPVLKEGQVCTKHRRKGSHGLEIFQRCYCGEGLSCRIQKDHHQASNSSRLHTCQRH
Sequence of Torsin-1A-interacting protein 2 (Homo sapiens) (Q8NFQ8 whole entry, looked up): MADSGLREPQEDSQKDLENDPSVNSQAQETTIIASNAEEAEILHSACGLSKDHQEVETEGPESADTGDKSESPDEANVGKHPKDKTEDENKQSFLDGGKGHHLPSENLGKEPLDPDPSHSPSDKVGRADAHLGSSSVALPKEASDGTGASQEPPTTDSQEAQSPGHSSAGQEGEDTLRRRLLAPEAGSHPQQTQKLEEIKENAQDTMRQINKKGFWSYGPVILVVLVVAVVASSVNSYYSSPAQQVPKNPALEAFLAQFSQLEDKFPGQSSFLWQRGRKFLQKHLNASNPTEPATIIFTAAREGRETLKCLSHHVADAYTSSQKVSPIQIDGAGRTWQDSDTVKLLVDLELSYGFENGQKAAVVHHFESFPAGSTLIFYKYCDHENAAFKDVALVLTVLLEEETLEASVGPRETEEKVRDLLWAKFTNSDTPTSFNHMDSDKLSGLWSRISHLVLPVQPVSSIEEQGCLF
Sequence of Follistatin-related protein 3 (Homo sapiens) (O95633 whole entry, looked up): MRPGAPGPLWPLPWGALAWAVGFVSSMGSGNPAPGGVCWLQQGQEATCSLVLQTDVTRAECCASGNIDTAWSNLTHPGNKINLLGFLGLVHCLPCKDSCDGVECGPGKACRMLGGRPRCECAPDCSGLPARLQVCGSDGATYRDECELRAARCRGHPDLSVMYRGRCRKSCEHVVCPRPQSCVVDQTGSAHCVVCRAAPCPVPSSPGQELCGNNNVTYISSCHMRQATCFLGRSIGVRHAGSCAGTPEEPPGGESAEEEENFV
Sequence of Neurogenic locus notch homolog protein 3 (Homo sapiens) (Q9UM47 whole entry, looked up): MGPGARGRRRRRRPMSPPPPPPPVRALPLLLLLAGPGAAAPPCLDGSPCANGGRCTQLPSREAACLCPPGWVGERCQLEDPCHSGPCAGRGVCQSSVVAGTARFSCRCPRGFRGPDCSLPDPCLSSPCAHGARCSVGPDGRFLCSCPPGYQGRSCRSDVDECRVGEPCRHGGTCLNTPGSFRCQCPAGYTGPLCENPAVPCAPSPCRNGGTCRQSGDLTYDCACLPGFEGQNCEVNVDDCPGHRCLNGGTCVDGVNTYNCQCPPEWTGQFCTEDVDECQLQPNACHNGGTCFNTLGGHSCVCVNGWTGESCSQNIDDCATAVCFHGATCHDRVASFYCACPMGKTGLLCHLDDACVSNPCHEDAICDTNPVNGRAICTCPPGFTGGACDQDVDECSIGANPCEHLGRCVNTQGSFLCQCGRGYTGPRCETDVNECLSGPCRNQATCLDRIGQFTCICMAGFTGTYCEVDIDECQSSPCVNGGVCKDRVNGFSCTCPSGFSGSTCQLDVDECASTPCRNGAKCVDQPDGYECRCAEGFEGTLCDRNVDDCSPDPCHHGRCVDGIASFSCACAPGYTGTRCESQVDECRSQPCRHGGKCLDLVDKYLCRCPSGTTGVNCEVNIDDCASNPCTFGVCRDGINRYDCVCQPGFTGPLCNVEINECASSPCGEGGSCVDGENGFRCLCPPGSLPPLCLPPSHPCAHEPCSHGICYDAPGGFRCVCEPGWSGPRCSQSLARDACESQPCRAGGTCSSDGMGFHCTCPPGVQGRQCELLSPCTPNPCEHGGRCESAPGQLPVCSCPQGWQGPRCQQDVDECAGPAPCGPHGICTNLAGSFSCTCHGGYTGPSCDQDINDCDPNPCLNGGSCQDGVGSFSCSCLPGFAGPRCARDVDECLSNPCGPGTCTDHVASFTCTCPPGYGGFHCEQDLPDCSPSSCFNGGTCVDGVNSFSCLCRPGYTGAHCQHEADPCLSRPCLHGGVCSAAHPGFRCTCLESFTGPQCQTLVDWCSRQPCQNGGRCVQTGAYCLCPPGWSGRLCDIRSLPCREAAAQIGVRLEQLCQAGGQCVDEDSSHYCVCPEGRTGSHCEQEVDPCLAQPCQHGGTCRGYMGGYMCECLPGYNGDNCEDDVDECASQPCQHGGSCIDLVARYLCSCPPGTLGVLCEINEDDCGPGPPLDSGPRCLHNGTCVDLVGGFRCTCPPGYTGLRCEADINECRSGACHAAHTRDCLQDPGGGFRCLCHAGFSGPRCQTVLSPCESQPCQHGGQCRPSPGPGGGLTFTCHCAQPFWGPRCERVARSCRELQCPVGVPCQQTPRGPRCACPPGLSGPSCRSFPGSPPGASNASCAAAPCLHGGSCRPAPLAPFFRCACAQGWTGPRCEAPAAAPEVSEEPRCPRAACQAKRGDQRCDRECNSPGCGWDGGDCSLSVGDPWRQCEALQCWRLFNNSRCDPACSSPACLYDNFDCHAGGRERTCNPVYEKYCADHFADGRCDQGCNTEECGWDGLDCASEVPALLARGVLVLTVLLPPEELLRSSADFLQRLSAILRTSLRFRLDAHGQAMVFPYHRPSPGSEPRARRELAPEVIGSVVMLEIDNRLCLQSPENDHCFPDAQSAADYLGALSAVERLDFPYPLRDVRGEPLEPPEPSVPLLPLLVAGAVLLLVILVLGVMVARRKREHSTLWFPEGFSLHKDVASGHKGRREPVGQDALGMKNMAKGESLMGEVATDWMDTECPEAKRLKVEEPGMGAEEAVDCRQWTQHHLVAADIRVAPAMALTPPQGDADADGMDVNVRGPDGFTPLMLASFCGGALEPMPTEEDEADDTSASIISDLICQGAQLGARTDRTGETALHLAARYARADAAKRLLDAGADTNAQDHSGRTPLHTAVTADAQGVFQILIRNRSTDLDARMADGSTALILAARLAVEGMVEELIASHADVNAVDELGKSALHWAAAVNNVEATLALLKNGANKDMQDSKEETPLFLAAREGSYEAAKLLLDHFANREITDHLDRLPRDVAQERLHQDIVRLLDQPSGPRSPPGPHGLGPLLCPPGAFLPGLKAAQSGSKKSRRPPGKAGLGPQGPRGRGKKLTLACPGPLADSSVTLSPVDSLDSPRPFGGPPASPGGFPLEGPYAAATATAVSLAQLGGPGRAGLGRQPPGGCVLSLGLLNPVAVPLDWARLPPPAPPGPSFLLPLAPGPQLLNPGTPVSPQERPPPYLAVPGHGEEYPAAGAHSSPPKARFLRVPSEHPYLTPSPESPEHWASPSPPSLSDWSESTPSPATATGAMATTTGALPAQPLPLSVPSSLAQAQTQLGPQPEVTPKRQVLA

In the case of `O=C1OCC=C[C@H]2OC34C=CCN(CCN5CCOCC5)C(=O)[C@H]3N(CCCCCCO)C(=O)[C@@H]4[C@@H]12` (stereo not given in full), the composite z-score in assay [1] was 0.171; in assay [5], 2.87; in assay [7], -0.0009; in [8], 0.0056; in assay [9] it was -0.0123; in assay [10], 0.0792. The composite z-score was 1.18 in [11]; -0.148 in assay [12]; 0.251 in assay [13]; -0.231 in [15]; -0.162 in assay [16]; -0.0057 in assay [17]. For the same compound, the results for the composite z-score in assay [18], in assay [19] and in [20] were 0.376, 0.0105 and 1.35, respectively. Moreover, the z-score was -1.4 (inactive) in assay [2]; -1.1 (inactive) in assay [3]; -0.918 (inactive) in assay [4]; -0.608 (inactive) in assay [6]; 0.364 (inactive) in [14].

Regarding `CO[C@H]1O[C@H](CO)[C@@H](OC(=O)Nc2ccccc2-c2ccccc2)[C@H](OC(=O)Nc2ccccc2-c2ccccc2)[C@H]1OC(=O)Nc1ccccc1-c1ccccc1`, the composite z-score in [1] amounted to 1.54; in [5] it was 3.23; in [7], 0.115; in assay [8] it was 0.65; in assay [9], 1.08; in assay [10], 0.0553. In addition, the composite z-score in [11] is 1.54; in [12], 0.677; in [13] it was 0.607; in assay [15] it was 1.4; in [16] it was 1.35; in assay [17], 0.197. Also, the composite z-score in assay [18] amounted to 1.36; in assay [19], 0.289; in [20], 0.628. Besides, the z-score was 3.06 (inactive) in assay [2]; 2.48 (inactive) in assay [3]; 10.6 (active) in assay [4]; 0.956 (inactive) in assay [6]; -0.316 (inactive) in [14].

`C#C[C@H](O[Si](C#CCCCCCC)(C(C)C)C(C)C)c1ccccc1`: the composite z-score in assay [1] was 0.631; in assay [5] it was 0.432; in assay [7], -0.114; in assay [8], 0.186; in assay [9], 0.13; in assay [10], -0.171. The composite z-score in assay [11] was -0.369; in assay [12] it was -0.109; in [13], -0.132; in [15], -0.0831; in [16], 0.173; in assay [17], -0.33. Also, the composite z-score in [18] is -0.215; in assay [19], -0.169; in assay [20] it was 0.168. Moreover, the z-score in assay [2] is 0.0821 (inactive); in assay [3], 0.384 (inactive); in assay [4], -0.653 (inactive); in [6], 0.411 (inactive); in [14], -0.22 (inactive).

On to `CN1C(=O)C2C=CC(C(O)c3ccc(Br)cc3)N(Nc3ccccc3)C2C1=O` (stereo not given), for which the composite z-score in [1] was -0.897; in [5] it was 1.27; in [7] it was 0.296; in assay [8], -1.48; in assay [9] it was -1.17; in assay [10] it was -0.0594. The composite z-score in [11] is -0.186; in assay [12], 0.528; in [13], 1.03; in assay [15], -0.583; in assay [16], -1.21; in assay [17] it was -1.3. Further, the composite z-score in [18] was -1.09; in assay [19], -1.49; in [20], 1.12. The z-score in assay [2] is 0.947 (inactive); in assay [3], -0.0449 (inactive); in assay [4], 0.878 (inactive); in assay [6] it was -0.54 (inactive); in assay [14] it was 1.11 (inactive).

Regarding `COCCn1c(C(=O)N2CCCC2)cc2c1C[C@H]1CN(C(=O)c3ccccc3)[C@@](Cc3ccc(OC)cc3)(C(=O)OC)[C@@H]21`, the composite z-score in [1] is 0.0027; in assay [5], 1.72; in [7], 0.656; in assay [8] it was -0.843; in [9] it was 1.1; in assay [10], 0.147. Moreover, the composite z-score in assay [11] was 0.994; in assay [12], 1.41; in assay [13] it was 1.44; in assay [15] it was 0.344; in assay [16], 0.194; in assay [17], -0.224. Moreover, the composite z-score in assay [18] is 0.682; in assay [19], -0.223; in assay [20], 1.06. The z-score in assay [2] is -2.08 (inactive); in assay [3], 0.422 (inactive); in [4], -0.651 (inactive); in assay [6] it was 0.0251 (inactive); in assay [14] it was -1.82 (inactive).

`CCOC1=C2C(c3ccc(C)cc3)N(S(=O)(=O)c3ccc(C)cc3)CC2n2c(=O)n(-c3ccccc3)c(=O)n2C1` (stereo not given): the composite z-score in assay [1] stood at 1.41; in assay [5] it was 2.89; in assay [7], 0.152; in assay [8], 0.351; in [9] it was 1.08; in assay [10], 0.0201. Also, the composite z-score in assay [11] stood at 0.818; in [12] it was 0.579; in assay [13], 0.5; in assay [15], 1.04; in assay [16], 1.29; in [17], 0.559. The composite z-score in [18] was 1.26; in assay [19] it was 0.424; in assay [20], 0.329. Besides, the z-score in [2] was -0.281 (inactive); in assay [3] it was 0.401 (inactive); in assay [4], 1.73 (inactive); in assay [6], -0.278 (inactive); in assay [14], -0.0374 (inactive).
